This is an account of results in PubChem BioAssay (Tox21).

Each structure is given as a SMILES string. Inconclusive results are not listed. Unmarked numbers belong to inactive results. Activity calls are given as the source filed them. Calls follow the shape of the dose curve; as a rule, active = well fitted inhibition curve with a large enough effect in the signal ratio in the repeat runs (not every such curve was filed as active); inconclusive = weak or mixed curves, or effect the other way; inactive = no such curve, though single readings can be large or run the other way; the % refers to the signal ratio.
% is scaled to controls: 0 for no effect and ±100 for the full control effect; potency is read from the fitted curve at half-maximal effect.

In this assay the target is Estrogen receptor beta (Homo sapiens) (UniProt Q92731). Description: qHTS assay to identify small molecule antagonists of the estrogen receptor beta (ER-beta) signaling pathway (AID 1259378). The conditions noted are these: ER-beta-UAS-bla HEK293T, beta-lactamase FRET ratio, 16 h; series mostly up to 92.4 µM; activity, negative = inhibition: at the top concentration. An excerpt: National Center for Advancing Translational Sciences [NCATS]
Estrogen receptor beta (Homo sapiens), sequence (Q92731 whole entry, looked up): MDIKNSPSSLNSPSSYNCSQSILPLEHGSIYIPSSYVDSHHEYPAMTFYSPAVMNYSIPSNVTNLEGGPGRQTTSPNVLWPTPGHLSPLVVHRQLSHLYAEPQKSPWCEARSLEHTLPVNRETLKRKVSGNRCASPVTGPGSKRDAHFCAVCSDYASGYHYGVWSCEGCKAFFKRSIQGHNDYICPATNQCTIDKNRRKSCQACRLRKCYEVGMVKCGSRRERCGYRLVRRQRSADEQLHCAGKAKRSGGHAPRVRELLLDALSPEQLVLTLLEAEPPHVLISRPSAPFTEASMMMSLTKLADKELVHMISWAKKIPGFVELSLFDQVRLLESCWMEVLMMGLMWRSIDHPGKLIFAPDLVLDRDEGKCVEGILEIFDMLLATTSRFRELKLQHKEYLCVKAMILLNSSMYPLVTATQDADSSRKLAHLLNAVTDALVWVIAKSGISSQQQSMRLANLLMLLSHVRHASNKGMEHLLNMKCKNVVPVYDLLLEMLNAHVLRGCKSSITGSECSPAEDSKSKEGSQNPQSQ
NIH Chemical Genomics Center [NCGC]
U.S. Environmental Protection Agency [EPA]
National Institutes of Environmental Health Sciences [NIEHS]
National Toxicology Program [NTP]
U.S. Food and Drug Administration [FDA]
Estrogen receptor (ER), a nuclear hormone receptor, plays an important role in development, metabolic homeostasis and reproduction. Two subtypes of ER, ER-alpha and ER-beta, have similar expression patterns with some uniqueness in both types. Endocrine disrupting chemicals (EDCs) and their interactions with steroid hormone receptors like ER causes disruption of normal endocrine function. To identify the compounds that inhibit ER signaling, an ER-beta-UAS-bla GripTite cell line (Life Technologies, Madison, WI, USA) containing a beta-lactamase reporter gene under the control of an UAS response element was used to screen Tox21 10K compound library.
Tox21 Assay Protocol Summary:
ER-beta-UAS-bla HEK293T cells were dispensed at 2,000 cells/4 uL of assay medium containing 2% charcoal stripped FBS per well into black wall/clear-bottom 1536-well plates using a Multidrop Combi (ThermoFisher Scientific, Waltham, MA) dispenser. After the assay plates were incubated at a 37C and 5% CO2 for 6 hr, 23 nL of compounds dissolved in DMSO, positive controls or DMSO only was transferred to the assay plate by a Pintool station (Kalypsys, San Diego, CA), followed by addition of 1 uL (1nM as final concentration) of 17-beta-estradiol (E2) in assay medium using a BioRAPTR FRD (Flying Reagent Dispenser, Aurora Discovery, San Diego, CA). The plates were incubated at 37C and 5% CO2 for 16 hr. Then 1 uL of LiveBLAzerTM B/G FRET substrate was added using a Flying Reagent Dispenser, the plates were incubated at room temperature for 2 hours, and fluorescence intensity was measured by an Envision plate reader (PerkinElmer, Shelton, CT).
On the technique in general: qHTS replaces the single test concentration by a dilution series.
For the molecule `O=C(O)c1ccc2c(c1)nc(C(=O)NC1CCN(C3CC3)CC1)n2Cc1cc(-c2ccc(Cl)s2)on1`, the activity, negative = inhibition was 18.6% [at 19 µM].

Consider `CC1(C)CC(O)CC(C)(C)N1[O]`, for which the “activity, negative = inhibition” value is -1.37%.

Turning to `C=C[Si](OCC)(OCC)OCC`, the “activity, negative = inhibition” value was 2.5%.

As for `CCCCCCCCS`, the “activity, negative = inhibition” value was 12.6%.

As to `CCCCCCCCC(=O)OCC(C)OC(=O)CCCCCCCC` (stereo not given), the “activity, negative = inhibition” value is 6.64%.

Take `CCOC(=O)CC(O)(CC(=O)OCC)C(=O)OCC`: the “activity, negative = inhibition” value is -8.2%.

As to `CC(C)=CCC/C(C)=C/C=N/O`, the “activity, negative = inhibition” value was -6.98%.

Regarding `CCCCOc1ccc(N)cc1`, the “activity, negative = inhibition” value is -11.3%.

In the case of `Sc1nc(S)nc(S)n1`, the “activity, negative = inhibition” value is -12.8% [at 42.5 µM].

`O=C(O)c1cc(C(=O)O)c(C(=O)O)cc1C(=O)O`: the “activity, negative = inhibition” value was 14.3%.

`O=C(O)c1c2ccccc2cc2ccccc12`: the “activity, negative = inhibition” value is 2.12%.

For the molecule `CCC(C)C1N=C(C)C(C)S1` (stereo not given), the “activity, negative = inhibition” value is 1.59%.

As to `O=Cc1ccc(Cl)c([N+](=O)[O-])c1`, the “activity, negative = inhibition” value is 24.4%.

Take `N#C[C@@H]1CC(F)(F)CN1C(=O)CNC1CC2CCC(C1)N2c1ncccn1` (stereo not given in full): the “activity, negative = inhibition” value is 0.148%.

`CCC(CC)C(=O)O`: the “activity, negative = inhibition” value is 12%.

Consider `CC(C)(C(=O)O)c1ccc(C(O)CCCN2CCC(C(O)(c3ccccc3)c3ccccc3)CC2)cc1` (stereo not given), for which the “activity, negative = inhibition” value was 4.67% [at 42.5 µM].

Consider `C[C@H](CN1CCCC1)C(=O)c1ccc(C(F)(F)F)cc1`, for which the “activity, negative = inhibition” value was 4.8% [at 42.5 µM].

On to `C=C[Si]1(C)O[Si](C)(C=C)O[Si](C)(C=C)O[Si](C)(C=C)O1` (stereo not given), for which the “activity, negative = inhibition” value is 4.39%.

For `FC(F)(Cl)C(F)(Cl)Cl`, the “activity, negative = inhibition” value is 15.6%.

Turning to `CC1(C)[C@@H]2CC[C@]3(C2)[C@@H]1C(=O)CCC3(C)C`, the “activity, negative = inhibition” value was 4.35%.

Consider `C=CC(C)CCC=C(C)C` (stereo not given), for which the “activity, negative = inhibition” value is -2.95%.

On to `FC1(F)C(F)(F)C(F)(F)C2(F)C(F)(C1(F)F)C(F)(F)C(F)(F)C1(F)C(F)(F)C(F)(F)C(F)(F)C(F)(F)C12F` (stereo not given), for which the “activity, negative = inhibition” value was 9.42%.

As to `OCCc1ccncc1`, the “activity, negative = inhibition” value is 2.72%.

Consider `O=C(O)c1ccncc1`, for which the “activity, negative = inhibition” value is -9.16%.

`CCOC(OCC)OCC`: the “activity, negative = inhibition” value was 7.64%.

`COc1ccc(/C=C/c2cc(OC)cc(=O)o2)cc1`: the “activity, negative = inhibition” value is 10.7% [at 42.5 µM].

As to `CC(=O)Nc1cccc(N)c1`, the “activity, negative = inhibition” value was 1.04%.

Consider `CO[C@@H]1[C@@H](O[C@@H]2O[C@H](C)[C@@H](O[C@H]3C[C@@](C)(O)[C@@H](O)[C@H](C)O3)[C@H](N(C)C)[C@H]2O)[C@@H](CC=O)C[C@@H](C)[C@@H](O[C@@H]2CC[C@H](N(C)C)[C@@H](C)O2)/C=C/C=C/C[C@@H](C)OC(=O)C[C@H]1OC(C)=O`, for which the “activity, negative = inhibition” value is -16.9% [at 42.5 µM].

Turning to `Cc1cc(N)n(-c2ccccc2)n1`, the “activity, negative = inhibition” value is -13.9%.

For the molecule `NC(=O)c1ccccc1C(N)=O`, the “activity, negative = inhibition” value was -11.2%.

Take `O=C(c1ccc(Cl)cc1)c1ccc(Cl)cc1`: the “activity, negative = inhibition” value was 2.36%.

For the molecule `CC1(C)CC(=O)CC(C)(C)N1`, the “activity, negative = inhibition” value is 0.717%.

For the molecule `C(/C=C/C=C/Nc1ccccc1)=Nc1ccccc1`, the “activity, negative = inhibition” value was -0.81%.

In the case of `CC1=C(C)C(=O)C(CCCCC#CCCCC#CCO)=C(C)C1=O`, the Potency is 21.1 µM (active).

In the case of `C1CCN(CN2CCCCC2)CC1`, the “activity, negative = inhibition” value was 9.72%.

As for `CCCC1CCOC(C)S1` (stereo not given), the “activity, negative = inhibition” value was 8.03%.

In the case of `COc1ccnc2c1CCCCC2S(=O)c1nc2ccccc2[nH]1` (stereo not given), the “activity, negative = inhibition” value was -15.1% [at 42.5 µM].

With `O=C(OCCOCCOCCOC(=O)c1ccccc1)c1ccccc1`, the “activity, negative = inhibition” value was 3.8%.

On to `c1ccc(CCNc2nc(-c3ccccc3)cs2)cc1`, for which the “activity, negative = inhibition” value is -17.3% [at 42.5 µM].

In the case of `O=C1C=CCCC1`, the “activity, negative = inhibition” value is 13.6%.
